PubChem BioAssay AID1159580 (chemical genetic matrix, 2015)
Values joined by “and” are separate entries in the source; they are usually repeats but may differ in a detail not shown here. Identical values can stand only once. In all, about 5,500 compounds went through this assay and about 2,000 (36%) were called active. Not shown: some 18% with an inconclusive outcome. The list shows a part of the results. Unmarked numbers belong to inactive results. Cut-off read from the data, not from the text of the source: active = normalized growth mostly below about 0.91 (no sharp cut-off); inconclusive = no clear call, values can overlap the other calls; inactive = mostly above about 0.92.

Assay: chemical genetic growth profiling, strain panel (AID 1159580);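 note: tested at 20 µM; growth read once vehicle control cultures reached saturation at 30 °C; 1 = growth at the plate median or of vehicle wells; lower values mean less growth of the strain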
Conditions: growth OD

NC(CO)C(=O)NNCc1ccc(O)c(O)c1O (configuration not stated)
normalized growth (S. cerevisiae deletion strains, locus YJR066W, strain TOR1, stronger effect = lower value): 0.99 | normalized growth (S. cerevisiae deletion strains, locus YJR075W, strain HOC1, stronger effect = lower value): 1.01 and 0.944 | normalized growth (S. cerevisiae deletion strains, locus YKL009W, strain mrt4, stronger effect = lower value): 0.973 | normalized growth (S. cerevisiae deletion strains, locus YKL068W, stronger effect = lower value): 1.01 | normalized growth (S. cerevisiae deletion strains, locus YKL085W, strain MDH1 (second series), stronger effect = lower value): 1 | normalized growth (S. cerevisiae deletion strains, locus YKL085W, strain MDH1, stronger effect = lower value): 1 | normalized growth (S. cerevisiae deletion strains, locus YKL160W, strain elf1, stronger effect = lower value): 1.02 | normalized growth (S. cerevisiae deletion strains, locus YKR001C, strain vps1, stronger effect = lower value): 0.986 | normalized growth (S. cerevisiae deletion strains, locus YKR026C, strain gcn3, stronger effect = lower value): 0.991 | normalized growth (S. cerevisiae deletion strains, locus YKR091W, strain srl3, stronger effect = lower value): 0.993 | normalized growth (S. cerevisiae deletion strains, locus YLL001W, strain dnm1, stronger effect = lower value): 1.03 | normalized growth (S. cerevisiae deletion strains, locus YLL026W, stronger effect = lower value): 1.02 | normalized growth (S. cerevisiae deletion strains, locus YLL041C, strain sdh2, stronger effect = lower value): 1 | normalized growth (S. cerevisiae deletion strains, locus YLR027C, strain aat2, stronger effect = lower value): 1.01 | normalized growth (S. cerevisiae deletion strains, locus YLR039C, strain RIC1, stronger effect = lower value): 1.01 | normalized growth (S. cerevisiae deletion strains, locus YLR058C, strain SHM2, stronger effect = lower value): 1.01 | normalized growth (S. cerevisiae deletion strains, locus YLR102C, strain apc9, stronger effect = lower value): 0.983 | normalized growth (S. cerevisiae deletion strains, locus YLR113W, strain HOG1, stronger effect = lower value): 1.1 | normalized growth (S. cerevisiae deletion strains, locus YLR221C, strain rsa3, stronger effect = lower value): 0.951 | normalized growth (S. cerevisiae deletion strains, locus YLR258W, strain gsy2, stronger effect = lower value): 0.974 | normalized growth (S. cerevisiae deletion strains, locus YLR262C, strain YPT6 (second series), stronger effect = lower value): 0.915 | normalized growth (S. cerevisiae deletion strains, locus YLR262C, strain YPT6, stronger effect = lower value): 1.04 | normalized growth (S. cerevisiae deletion strains, locus YLR268W, strain sec22, stronger effect = lower value): 0.984 | normalized growth (S. cerevisiae deletion strains, locus YLR320W, strain mms22, stronger effect = lower value): 0.987 | normalized growth (S. cerevisiae deletion strains, locus YLR330W, strain CHS5, stronger effect = lower value): 1.01 | normalized growth (S. cerevisiae deletion strains, locus YLR342W, strain FKS1 (second series), stronger effect = lower value): 1.06 | normalized growth (S. cerevisiae deletion strains, locus YLR342W, strain FKS1, stronger effect = lower value): 1.01 | normalized growth (S. cerevisiae deletion strains, locus YLR357W, strain rsc2, stronger effect = lower value): 0.911 | normalized growth (S. cerevisiae deletion strains, locus YLR370C, strain arc18, stronger effect = lower value): 0.995 | normalized growth (S. cerevisiae deletion strains, locus YLR371W, strain rom2, stronger effect = lower value): 0.991 | normalized growth (S. cerevisiae deletion strains, locus YLR384C, strain iki3, stronger effect = lower value): 1 | normalized growth (S. cerevisiae deletion strains, locus YLR418C, strain cdc73, stronger effect = lower value): 0.98 | normalized growth (S. cerevisiae deletion strains, locus YML016C, strain PPZ1, stronger effect = lower value): 1.01 | normalized growth (S. cerevisiae deletion strains, locus YML032C, strain rad52, stronger effect = lower value): 0.993 | normalized growth (S. cerevisiae deletion strains, locus YML120C, strain ndi1, stronger effect = lower value): 1.01 | normalized growth (S. cerevisiae deletion strains, locus YML124C, strain tub3, stronger effect = lower value): 0.996 | normalized growth (S. cerevisiae deletion strains, locus YMR058W, strain fet3, stronger effect = lower value): 0.688 (active) | normalized growth (S. cerevisiae deletion strains, locus YMR078C, strain ctf18, stronger effect = lower value): 0.992 | normalized growth (S. cerevisiae deletion strains, locus YMR125W, strain sto1, stronger effect = lower value): 1.01 | normalized growth (S. cerevisiae deletion strains, locus YMR129W, stronger effect = lower value): 0.992 | normalized growth (S. cerevisiae deletion strains, locus YMR205C, strain PFK2, stronger effect = lower value): 1.07 | normalized growth (S. cerevisiae deletion strains, locus YMR223W, strain ubp8, stronger effect = lower value): 1.01 | normalized growth (S. cerevisiae deletion strains, locus YMR231W, strain pep5, stronger effect = lower value): 0.991 | normalized growth (S. cerevisiae deletion strains, locus YMR307W, strain GAS1, stronger effect = lower value): 1 and 0.976 | normalized growth (S. cerevisiae deletion strains, locus YNL067W, strain RPL9B, stronger effect = lower value): 0.984 | normalized growth (S. cerevisiae deletion strains, locus YNL071W, strain lat1, stronger effect = lower value): 1.01 | normalized growth (S. cerevisiae deletion strains, locus YNL153C, strain GIM3, stronger effect = lower value): 1 | normalized growth (S. cerevisiae deletion strains, locus YNL175C, strain NOP13, stronger effect = lower value): 0.988 | normalized growth (S. cerevisiae deletion strains, locus YNL183C, strain NPR1, stronger effect = lower value): 0.99 | normalized growth (S. cerevisiae deletion strains, locus YNL197C, strain WHI3, stronger effect = lower value): 0.935 | normalized growth (S. cerevisiae deletion strains, locus YNL209W, strain ssb2, stronger effect = lower value): 0.9 (active) | normalized growth (S. cerevisiae deletion strains, locus YNL224C, strain SQS1, stronger effect = lower value): 1.01 | normalized growth (S. cerevisiae deletion strains, locus YNL233W, strain BNI4, stronger effect = lower value): 0.998 | normalized growth (S. cerevisiae deletion strains, locus YNL248C, strain rpa49, stronger effect = lower value): 0.946 | normalized growth (S. cerevisiae deletion strains, locus YNL250W, strain rad50, stronger effect = lower value): 0.983 | normalized growth (S. cerevisiae deletion strains, locus YNL271C, strain bni1, stronger effect = lower value): 1 | normalized growth (S. cerevisiae deletion strains, locus YNL298W, strain CLA4, stronger effect = lower value): 0.988 | normalized growth (S. cerevisiae deletion strains, locus YNL307C, strain MCK1, stronger effect = lower value): 0.982 | normalized growth (S. cerevisiae deletion strains, locus YNL322C, strain KRE1 (second series), stronger effect = lower value): 0.999 | normalized growth (S. cerevisiae deletion strains, locus YNR049C, strain mso1, stronger effect = lower value): 0.99 | normalized growth (S. cerevisiae deletion strains, locus YNR052C, strain pop2, stronger effect = lower value): 1.01 | normalized growth (S. cerevisiae deletion strains, locus YOL012C, strain htz1): 0.788 | normalized growth (S. cerevisiae deletion strains, locus YOL147C, strain pex11, stronger effect = lower value): 0.98 | normalized growth (S. cerevisiae deletion strains, locus YOR001W, strain rrp6, stronger effect = lower value): 1.03 | normalized growth (S. cerevisiae deletion strains, locus YOR061W, strain CKA2, stronger effect = lower value): 1.01 | normalized growth (S. cerevisiae deletion strains, locus YOR069W, strain VPS5, stronger effect = lower value): 1 | normalized growth (S. cerevisiae deletion strains, locus YOR070C, strain gyp1, stronger effect = lower value): 0.972 | normalized growth (S. cerevisiae deletion strains, locus YOR080W, strain dia2, stronger effect = lower value): 1.01 | normalized growth (S. cerevisiae deletion strains, locus YOR083W, strain WHI5 (second series), stronger effect = lower value): 0.978 | normalized growth (S. cerevisiae deletion strains, locus YOR083W, strain WHI5, stronger effect = lower value): 0.986 | normalized growth (S. cerevisiae deletion strains, locus YOR106W, strain vam3, stronger effect = lower value): 0.948 | normalized growth (S. cerevisiae deletion strains, locus YOR136W, strain idh2, stronger effect = lower value): 0.97 | normalized growth (S. cerevisiae deletion strains, locus YOR144C, strain elg1, stronger effect = lower value): 0.987 | normalized growth (S. cerevisiae deletion strains, locus YOR184W, strain ser1, stronger effect = lower value): 0.993 | normalized growth (S. cerevisiae deletion strains, locus YOR231W, strain MKK1, stronger effect = lower value): 1.07 | normalized growth (S. cerevisiae deletion strains, locus YOR265W, strain rbl2, stronger effect = lower value): 0.996 | normalized growth (S. cerevisiae deletion strains, locus YOR270C, strain vph1, stronger effect = lower value): 0.996 | normalized growth (S. cerevisiae deletion strains, locus YOR290C, strain snf2, stronger effect = lower value): 0.957 | normalized growth (S. cerevisiae deletion strains, locus YOR316C, strain cot1, stronger effect = lower value): 0.991 | normalized growth (S. cerevisiae deletion strains, locus YPL051W, strain arl3, stronger effect = lower value): 0.973 | normalized growth (S. cerevisiae deletion strains, locus YPL055C, strain LGE1, stronger effect = lower value): 1.01 and 0.959 | normalized growth (S. cerevisiae deletion strains, locus YPL078C, strain atp4, stronger effect = lower value): 1.02 | normalized growth (S. cerevisiae deletion strains, locus YPL106C, strain sse1, stronger effect = lower value): 0.936 | normalized growth (S. cerevisiae deletion strains, locus YPL240C, strain hsp82, stronger effect = lower value): 0.991 | normalized growth (S. cerevisiae deletion strains, locus YPL241C, strain CIN2, stronger effect = lower value): 1.01 | normalized growth (S. cerevisiae deletion strains, locus YPL256C, strain CLN2, stronger effect = lower value): 1.09 | normalized growth (S. cerevisiae deletion strains, locus YPR119W, strain clb2, stronger effect = lower value): 0.999 | normalized growth (S. cerevisiae deletion strains, locus YPR141C, strain kar3, stronger effect = lower value): 0.987 | normalized growth (S. cerevisiae deletion strains, locus YPR163C, strain tif3, stronger effect = lower value): 0.991 | normalized growth (S. cerevisiae deletion strains, locus YPR167C, strain met16, stronger effect = lower value): 0.994 | normalized growth (S. cerevisiae deletion strains, strain wtn01, stronger effect = lower value): 1.02 | normalized growth (S. cerevisiae strains, strain wild type, stronger effect = lower value): 1
